The record followed here is PubChem BioAssay.

Where “and” joins values, the source holds several entries; their conditions need not be identical. Equal values may be shown once. Calls of active or inactive are those of the source. Unless noted, how the calls were made is not given here.

Test [1] can be described thus: resazurin metabolic signal in HepG2 cells – cell-based, resazurin fluorescence, 24 h, PK04 Diversity Set, profiling panel (AID 1172). The following applies: HepG2 viability, higher = more signal. On the technique in general: Resazurin is reduced to fluorescent resorufin, in cell work by metabolically active cells.
Test [2] can be described thus: budding yeast growth changes without added modifier – OD600, strain BY4716, 24 h, basal condition, primary screen (AID 1173). The following applies: S. cerevisiae BY4716 growth, OD600, 24 h; higher = more signal, called active from +8 up or from −8 down.
Test [3] can be described thus: viability profiling in MM1S myeloma cells – cell-based, resazurin fluorescence, basal, 24 h, PK04 Diversity Set, profiling panel (AID 1174).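 Further: MM1S multiple myeloma cell line.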 The following applies: higher = more signal, called active from +8 up or from −8 down.
Test [4] concerns the target Dihydroorotate dehydrogenase (quinone), mitochondrial (Plasmodium falciparum (isolate 3D7)) (UniProt Q08210). As to the kind of experiment: inhibition of P. falciparum DHODH – biochemical, C-terminal His tag, absorbance 600 nm, primary screen (AID 1175).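 Further: recombinant parasite enzyme with a five histidine tag at its C terminus.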 The following applies: PfDHODH enzyme, DCIP absorbance 600 nm; higher = more signal, called active from +8 up or from −8 down.

Test [5] is described as follows: inhibition of PAO1 biofilm formation – strain PAO1, LB-PBS medium, absorbance 600 nm, primary screen (AID 1176). The following applies: P. aeruginosa PAO1 growth/biofilm, A600, 12 h; higher = more signal.
Test [6] can be described thus: growth modulation of vineyard yeast isolate – strain RM11-1a, OD600, basal, 24 h, primary screen (AID 1177).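 Further: cultures grown under basal conditions with no added stressor.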 The following applies: S. cerevisiae RM11-1a growth, OD600, 24 h; higher = more signal, called active from +8 up or from −8 down.
Test [7] is described as follows: growth of efflux-deficient E. coli DRC39 – strain DRC39, OD650, 24 h, E. coli filamentation inducers, primary screen (AID 1178).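 Further: growth measured as culture turbidity by optical density at 650 nm.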 The settings on record: E. coli DRC39 acrAB, higher = more signal, called active from +8 up or from −8 down.
Test [8] can be described thus: growth of efflux-deficient E. coli DRC39 – strain DRC39, OD650, 48 h, E. coli filamentation inducers, primary screen (AID 1179).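 Further: screen aims at cell division blockers that make cells filament.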 The settings on record: E. coli DRC39 delta-acrAB growth, higher = more signal, called active from +8 up or from −8 down.
A short description of test [9]: viability profiling in RPMI8226 myeloma cells – cell-based, resazurin fluorescence, basal, 24 h, PK04 Diversity Set, profiling panel (AID 1180).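 Further: RPMI8826 multiple myeloma cell line at 5000 cells per well.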 The settings on record: higher = more signal.
The target in test [10] is E3 ubiquitin-protein ligase XIAP (Homo sapiens) (UniProt P98170). Description: small molecules binding XIAP protein – biophysical, small-molecule microarray, fluorescence 635 nm, primary screen (AID 1181).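 Further: score merges 667 nm emission and signal to noise over triplicate slides.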 The settings on record: higher = more signal.
Test [11] relates to XIP peptide (Xip251-270) binding. As to the kind of experiment: XIP fragment 251-270 binding compounds – biochemical, small-molecule microarray, fluorescence 635/667 nm, 0.1 µg/mL protein, primary screen (AID 1182). The settings on record: fluorescent protein binding, 635 nm, higher = more signal, called active from +8 up or from −8 down.
For test [12], the system named is XIP peptide (Xip251-270). As to the kind of experiment: compounds binding XIP fragment 251-270 – biochemical, small-molecule microarray, fluorescence 635/667 nm, 0.5 µg/mL protein, primary screen (AID 1183). The settings on record: fluorescence 635 nm, higher = more signal.
Test [13] in a line: blood-stage malaria parasite viability loss – strain 3D7, DAPI fluorescence, 100 nL, primary screen (AID 1184).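 Further: parasites grown inside human red blood cells in medium with human serum.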 The following applies: P. falciparum 3D7 growth, 3 d, higher = more signal.
Test [14] has as its target Homeobox protein Hox-A13 (Mus musculus) (UniProt Q62424). Description: disruptors of Hoxa13 oligonucleotide interaction – biochemical, fluorescence polarization, labeled oligonucleotide, primary screen (AID 1185). The settings on record: Hoxa13:DNA binding, 15 min, higher = more signal, called active from +8 up or from −8 down.
A short description of test [15]: blockers of DNA damage checkpoint Chk1 activation – imaging, HeLa, hydroxyurea, phospho-Chk1 antibody, percent positive cells, primary screen (AID 1186). The following applies: hydroxyurea-induced phospho-Chk1 immunofluorescence imaging, higher = more signal.
Test [16] in a line: blockers of DNA damage checkpoint Chk1 activation – imaging, HeLa, hydroxyurea, phospho-Chk1 nuclear intensity, primary screen (AID 1187). The following applies: hydroxyurea-induced phospho-Chk1 immunofluorescence imaging, higher = more signal.

Dihydroorotate dehydrogenase (quinone), mitochondrial (Plasmodium falciparum (isolate 3D7)), sequence (Q08210 whole entry, looked up): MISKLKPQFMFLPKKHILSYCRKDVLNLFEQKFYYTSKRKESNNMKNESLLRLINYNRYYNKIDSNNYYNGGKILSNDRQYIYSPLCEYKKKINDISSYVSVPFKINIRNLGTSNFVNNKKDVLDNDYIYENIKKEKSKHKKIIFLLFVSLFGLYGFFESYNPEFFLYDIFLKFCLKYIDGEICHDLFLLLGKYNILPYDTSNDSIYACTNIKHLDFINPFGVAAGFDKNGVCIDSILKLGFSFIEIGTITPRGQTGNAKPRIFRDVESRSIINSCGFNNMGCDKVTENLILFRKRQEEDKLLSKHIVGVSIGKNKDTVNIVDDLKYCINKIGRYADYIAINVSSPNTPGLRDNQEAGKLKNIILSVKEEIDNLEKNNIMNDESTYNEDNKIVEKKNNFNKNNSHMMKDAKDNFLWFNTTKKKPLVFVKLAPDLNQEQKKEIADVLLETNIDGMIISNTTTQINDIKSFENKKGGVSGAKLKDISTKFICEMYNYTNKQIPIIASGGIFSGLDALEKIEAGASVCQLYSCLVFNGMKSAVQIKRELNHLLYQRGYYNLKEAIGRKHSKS
Homeobox protein Hox-A13 (Mus musculus), sequence (Q62424 whole entry, looked up): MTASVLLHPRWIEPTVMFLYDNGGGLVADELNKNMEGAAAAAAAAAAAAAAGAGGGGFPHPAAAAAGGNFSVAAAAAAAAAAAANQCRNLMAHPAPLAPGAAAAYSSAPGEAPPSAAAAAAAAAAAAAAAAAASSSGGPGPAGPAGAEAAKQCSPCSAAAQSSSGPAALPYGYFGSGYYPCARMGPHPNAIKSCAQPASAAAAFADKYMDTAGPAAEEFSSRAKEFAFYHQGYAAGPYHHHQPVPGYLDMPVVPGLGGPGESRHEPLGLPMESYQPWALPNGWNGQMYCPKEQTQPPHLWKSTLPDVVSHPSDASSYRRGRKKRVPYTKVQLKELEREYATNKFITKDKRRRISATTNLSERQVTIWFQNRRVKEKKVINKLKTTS
E3 ubiquitin-protein ligase XIAP (Homo sapiens), sequence (P98170 whole entry, looked up, the tested form may be a part): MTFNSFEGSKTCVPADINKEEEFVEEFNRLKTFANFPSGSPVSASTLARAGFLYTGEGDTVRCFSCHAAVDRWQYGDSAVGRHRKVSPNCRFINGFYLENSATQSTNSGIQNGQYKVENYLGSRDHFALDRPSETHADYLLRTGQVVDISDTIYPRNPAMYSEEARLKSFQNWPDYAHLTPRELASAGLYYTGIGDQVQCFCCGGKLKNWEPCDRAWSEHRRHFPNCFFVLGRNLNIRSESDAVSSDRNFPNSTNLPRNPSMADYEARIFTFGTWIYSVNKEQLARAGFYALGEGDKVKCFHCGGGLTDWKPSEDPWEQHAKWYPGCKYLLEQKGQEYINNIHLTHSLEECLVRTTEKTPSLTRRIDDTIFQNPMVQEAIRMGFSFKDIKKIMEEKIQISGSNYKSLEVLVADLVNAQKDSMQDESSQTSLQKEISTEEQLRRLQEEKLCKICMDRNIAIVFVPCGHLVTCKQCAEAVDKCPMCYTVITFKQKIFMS

Take `C=C[C@@H](C)[C@H](O)c1ccc(O)c2ccccc12`: the z-score was 0.127 and 0.0729 in [1]; -8.76 (active) and -8.55 (active) in [2]; -0.683 (inactive) and -0.737 (inactive) in test [3]; 0.483 (inactive) and 0.79 (inactive) in test [5]; -0.638 (inactive) and -0.599 (inactive) in test [6]; 0.479 (inactive) and 0.435 (inactive) in test [7]. The z-score was 0.008 (inactive) and 0.189 (inactive) in test [8]; -0.861 and -0.602 in test [9]; -0.559 and 0.666 in [13]; -3.78 (inactive) and -2.87 (inactive) in [14]; 0.311 (inactive) and 0.801 (inactive) in [15]; 0.0888 (inactive) and 0.837 (inactive) in [16]. Moreover, the composite z-score was -0.94 (inactive) and -0.709 (inactive) in test [4]; -0.0893 and 0.0773 in test [10]; -0.299 (inactive) and 0.342 (inactive) in [11]; 0.892 and 0.102 in test [12].
Turning to `Cc1cc2c(nc1C)CCCN2CC(C)ON=C[C@@H](C)[C@H](OCc1ccccc1)C(C)C` (stereo not given in full), the z-score was -0.524 in test [1]; -0.0028 (inactive) in test [2]; -0.567 (inactive) in test [3]; -0.172 (inactive) in test [5]; 0.776 (inactive) in test [6]; -0.0901 (inactive) in [7]. Further, the z-score in [8] is -0.549 (inactive); in [9], -0.394; in test [13] it was 0.5; in test [14] it was -0.838 (inactive). In addition, the composite z-score was 0.103 (inactive) in [4], 0.0546 in [10], -0.144 (inactive) in test [11] and -0.0166 in [12].
`C=CCN(C(=O)C1N(c2ccc(CCO)cc2)C(=O)C2C(C(=O)O)C3C=CC21O3)c1ccc(OC)cc1` (stereo not given): the z-score in [1] was -1.89 and 0.336; in [2] it was -0.311 (inactive) and -0.641 (inactive); in test [3] it was -1.58 (inactive) and 0.522 (inactive); in test [5], -0.606 (inactive) and 0.428 (inactive); in test [6] it was 0.671 (inactive) and -0.529 (inactive); in [7] it was -0.782 (inactive) and 0.15 (inactive). For the same compound, the z-score in [8] was -0.949 (inactive) and -0.249 (inactive); in test [9] it was -0.641 and -0.0655; in [13] it was -1.09 and -0.417; in [14], -1.87 (inactive) and -0.733 (inactive); in [15] it was -0.265 (inactive) and -0.271 (inactive); in [16], -0.268 (inactive) and -0.384 (inactive). Besides, the composite z-score in test [4] is 0.51 (inactive) and -0.392 (inactive); in test [10], 0.0808 and -0.0054; in [11], 0.777 (inactive) and -0.925 (inactive); in test [12] it was 0.936 and -0.824.
Consider `C=CCN(CCCC)C(=O)C1N(CCCCCCO)C(=O)C2C(C(=O)O)C3C=CC21O3` (stereo not given), for which the z-score in test [1] was 0.063 and -0.938; in test [2], 0.569 (inactive) and 0.411 (inactive); in test [3] it was -0.76 (inactive) and -0.768 (inactive); in test [5], 0.109 (inactive) and -0.388 (inactive); in test [6], -0.751 (inactive) and -0.681 (inactive); in test [7] it was 0.03 (inactive) and -0.0327 (inactive). The z-score in test [8] is -0.146 (inactive) and -0.105 (inactive); in test [9], -0.704 and -0.992; in test [13], 1.51 and 1.68; in [14], -0.284 (inactive) and -0.72 (inactive); in test [15], 0.527 (inactive) and 1.03 (inactive); in test [16] it was 0.977 (inactive) and 1.09 (inactive). In addition, the composite z-score in [4] was -0.669 (inactive) and -0.0254 (inactive); in test [10], -0.124 and 0.18; in [11], -0.489 (inactive) and -0.198 (inactive); in test [12], -0.838 and -0.558.
Take `C[C@@H]1CC[C@H]2C(=O)N3[C@@H](CC[C@@H](C)[C@@H]3c3ccc(-c4ccco4)cc3)C(=O)N2[C@H]1c1ccc(-c2ccco2)cc1`: the z-score in [1] was -0.458 and 0.764; in test [2] it was 0.666 (inactive) and -1.56 (inactive); in test [3], -0.316 (inactive) and 1.14 (inactive); in [5], 0.143 (inactive); in [6], 0.43 (inactive) and -0.546 (inactive); in [7] it was 0.0111 (inactive) and 0.845 (inactive). Further, the z-score was -0.0533 (inactive) and 0.0395 (inactive) in test [8]; 0.136 and 1.2 in test [9]; 0.376 and 0.75 in [13]; -1.46 (inactive) and 0.517 (inactive) in test [14]. The composite z-score in test [4] was -1.48 (inactive) and -7.32 (inactive); in [10], -0.0559 and 0.217; in test [11] it was 1.47 (inactive); in test [12] it was 0.827 and 0.789.
For the compound `C[C@@H]1CC[C@H]2C(=O)O[C@H](CN=[N+]=[N-])CN2[C@H]1c1ccc(Br)cc1`, the z-score in [1] was -0.528 and 0.231; in test [2] it was -3.44 (inactive) and -4.5 (inactive); in test [3], -0.586 (inactive) and 0.637 (inactive); in test [5], 1.39 (inactive) and -0.0204 (inactive); in test [6], -0.505 (inactive) and 1.67 (inactive); in test [7], -0.686 (inactive) and -0.801 (inactive). Further, the z-score in test [8] is -0.633 (inactive) and -1.31 (inactive); in [9] it was -1.38 and 0.417; in test [13], -2.02 and -0.068; in test [14], -1.98 (inactive) and -3.31 (inactive). Also, the composite z-score in [4] is 0.41 (inactive) and 0.841 (inactive); in test [10], 0.0871 and 0.277; in test [11] it was -0.036 (inactive) and -0.0365 (inactive); in test [12], 0.183 and 0.186.
